Several values for one entry are separate records, joined by “and”; a condition that tells them apart may be missing. Equal entries are not always repeated. Out of some 150,000 compounds screened, about 540 (0.36%) showed an effect of 50% or more. What follows is part of a selection rich in strong results, with near analogues and random picks from the rest.
Tested on: Plasmodium falciparum
Test: Primary screen in NF54 nanoGlo assay, in single point, at 2uM, 72h; a lower Z score goes with more inhibition
Type: functional, Erythrocyte
Conditions: timepoint 72 hour

## COc1ccccc1N(C)Cc1c(C)noc1C
  % Inhibition: 7%
  Z score: -0.98

## CN(C)c1cncc(-c2cc(O)cc(CC[C@H]3CCCCN3)c2)n1
  % Inhibition: -2%
  Z score: 0.33

## Fc1cnc(OC2Cc3ccccc3C2)nc1
  % Inhibition: 60%
  Z score: -5.26

## CCOc1cc(C(=O)Nc2ccc3nc4c(c(Nc5ccc(OC)c(OC)c5)c3c2)CCCC4)cc(OCC)c1OCC
  % Inhibition: 93%
  Z score: -11.16

## Cn1cc(Cl)cc1C(=O)N1CCN(Cc2ccccc2F)C(=O)C1
  % Inhibition: -2%
  Z score: 0.24

## COC(=O)CC(C)NC(=O)CC(C)NC(=O)C1CCCC1 (centres undefined)
  % Inhibition: -9%
  Z score: 1.14

## Cc1ccc2[nH]c3c(c2c1)C[C@@H](N1C(=O)CN(CC(C)C)C1=O)CC3
  % Inhibition: -3%
  Z score: 0.39

## Cc1noc(C)c1CN1C(=O)NC2(CCCCC2)C1=O
  % Inhibition: -2%
  Z score: 0.32

## C[C@@]1(NC(=O)CCc2nc(C3CCCC3)no2)CC=CCC1
  % Inhibition: -10%
  Z score: 1.9

## Cc1cccc(Cl)c1C(=O)NC(C1CCNCC1)[C@H]1C[C@H](O)C1 (some centres undefined)
  % Inhibition: -9%
  Z score: 1.88

## C[C@H]1C(=O)N(C)C[C@@H](COc2ccccc2)N1C(=O)C1CCOCC1
  % Inhibition: -7%
  Z score: 0.87

## COc1ccc([N+]2=C3CCCCN3C[C@]2(O)c2ccc(Cl)cc2)cc1
2 µM
  % Inhibition: 3% and -11%

## CCc1ccccc1C(=O)OCc1nccn1C
  % Inhibition: -3%
  Z score: 0.26

## Cc1ccc(CN2C[C@@H](CO)[C@H](NC(=O)C3CCC3)C2)o1
  % Inhibition: -6%
  Z score: 0.86

## CCN(C(=O)c1cc(N)ccc1Cl)C(C)C
  % Inhibition: 6%
  Z score: -0.81

## Cc1ccc2c(c1)C(=O)N1CCCC1C(=O)N2CC(=O)NCC1CCCO1 (centres undefined)
  % Inhibition: -1%
  Z score: 0.1

## O=C(c1cccc(C(F)(F)F)c1)N1CCC(n2cnnc2C2CC2)CC1
  % Inhibition: 2%
  Z score: -0.34

## CC(C)c1nc(C(=O)Nc2[nH]c(=O)ncc2F)cs1
  % Inhibition: 88%
  Z score: -15.46

## Cc1c(C)n(C[C@@H](O)CNC2CCCC2)c2c(Cl)cccc12
  % Inhibition: 48%
  Z score: -6.21

## O=S1(=O)CCC(CNC2CCc3ccc(F)cc32)C1 (centres undefined)
  % Inhibition: -8%
  Z score: 1.29

## CN(Cc1cc2cc(F)ccc2[nH]1)Cc1ccnn1C
  % Inhibition: -9%
  Z score: 1.38

## CCc1nc2c(c(OC3CCN(C(=O)c4ccn(CC)n4)CC3)n1)CCOCC2
  % Inhibition: -11%
  Z score: 1.12

## Cc1cccc(CNC(=O)[C@H]2CCN(c3cn[nH]c(=O)c3)C2)c1
  % Inhibition: -12%
  Z score: 1.58

## COc1ccc(-c2nc3ccc(Cc4ccc5nc(-c6ccc(OC)cc6)c(-c6ccc(OC)cc6)nc5c4)cc3nc2-c2ccc(OC)cc2)cc1
  % Inhibition: 11%
  Z score: -2.21

## COc1ccc(NS(=O)(=O)c2c(C)noc2C)cn1
  % Inhibition: 3%
  Z score: -0.47

## O=C(NCCc1nc2ccccc2[nH]1)C(F)(F)c1ccc(F)cc1
  % Inhibition: 4%
  Z score: -0.36

## CN(CC(=O)NCc1cccs1)c1nnc(N2CCCC2=O)s1
  % Inhibition: -2%
  Z score: 0.36

## CC[n+]1c(/C=C/N(C)c2ccccc2)oc2ccccc21
  % Inhibition: 80%
  Z score: -10.29

## CC(C)CC[C@@H](CCNCc1ccccn1)c1ccc(Cl)cc1
  % Inhibition: 25%
  Z score: -3.14

## Cc1ccc(CC[C@H]2Nc3ccccc3C(c3ccccc3)(c3ccccc3)O2)o1
  % Inhibition: 81%
  Z score: -13.4

## Cc1onc(-c2ccccn2)c1C(=O)NC1CCCCC1
  % Inhibition: 12%
  Z score: -2.28

## COc1cccc(CNC(=O)c2cnn3c4c(cnc23)C[C@@H](C)CC4)c1
  % Inhibition: 0%
  Z score: 0.03

## CCn1c(CN2CCCC2)nc2cc(S(=O)(=O)N3CCCCC3)ccc21
  % Inhibition: -46%
  Z score: 5.44

## Cc1cnn(C2CN(CC(=O)N3CC(=O)Nc4ccccc43)C2)c1
  % Inhibition: -10%
  Z score: 1.59

## COc1cccc(CN2C(=O)c3cc4ccc(OC)cc4n3C[C@@]2(C)C(=O)NC2CCCCCC2)c1
  % Inhibition: -12%
  Z score: 1.58

## CCn1cnnc1NC(=O)c1cc(C)sn1
  % Inhibition: 1%
  Z score: -0.12

## Cc1noc2ncnc(N3CCCC3CC(O)c3cnn(C)c3)c12 (centres undefined)
  % Inhibition: 4%
  Z score: -0.69

## Cc1ccc(S(=O)(=O)Nc2cc3nc4ccccc4nc3n2CCc2ccccc2)cc1
  % Inhibition: 100%
  Z score: -10.64

## CC[n+]1c(/C=C/N(C)c2ccccc2)oc2ccc(-c3ccccc3)cc21
  % Inhibition: 88%
  Z score: -9.92

## Cc1ccc(S(=O)(=O)c2cn(Cc3ccccc3)c3cc(N4CCCCC4)c(F)cc3c2=O)cc1
  % Inhibition: -24%
  Z score: 2.28

## COc1ccc2cc(C(=O)NCc3ccnc(Oc4ccccc4)c3)[nH]c2c1
  % Inhibition: -7%
  Z score: 1.13

## Cc1cccc(C(=O)N=C(N)Nc2nc3ccccc3s2)c1
  % Inhibition: -8%
  Z score: 0.72

## O=C(Cc1ccccc1)N1CCN(c2cc(N3CCCC3)ncn2)CC1
  % Inhibition: -8%
  Z score: 0.94

## O=C(NCC[C@H]1CCOC1)c1ccc(-c2ccc3cc[nH]c(=O)c3c2)cc1
  % Inhibition: -14%
  Z score: 1.37

## CCC[N+]1(CC#CC2(O)CCCCC2)CCOCC1
  % Inhibition: -9%
  Z score: 1.67

## O=C(N[C@H]1C[C@@H]2C[C@H]1N(C(=O)c1ccccc1C(F)(F)F)C2)c1cccnc1
  % Inhibition: 35%
  Z score: -3.96

## CC(C)Nc1nc2nonc2n2nnnc12
  % Inhibition: 31%
  Z score: -3.95

## CN(Cc1ccsc1)C(=O)c1cc2ccccc2[nH]1
  % Inhibition: 58%
  Z score: -6.32

## CCc1cnc(C)nc1N1CCC(N2CC(n3nc(C)cc3C)C2)CC1
  % Inhibition: 6%
  Z score: -1.11

## CCc1noc(-c2cccnc2-n2cnc(C(=O)NCc3ccccc3F)c2)n1
  % Inhibition: 35%
  Z score: -3.92

## O=C(CC(c1ccccc1)c1ccccc1)N1CC(=O)N2CCc3ccccc3[C@@H]2C1
  % Inhibition: 39%
  Z score: -5.29

## c1ccc2c[n+](Cc3ccc4ccccc4n3)ccc2c1
  % Inhibition: 59%
  Z score: -7.39

## Cc1cc(N)n(-c2nc(-c3ccccc3)cc(=O)[nH]2)n1
  % Inhibition: 35%
  Z score: 0.14

## O=C(NC[C@H]1OC[C@@H](NCc2cccnc2)[C@@H]1O)c1ccc(F)cc1
  % Inhibition: -7%
  Z score: 0.99

## Cc1cccc(-c2noc(N3CCOCC3)c2CN(C(=O)CC(C)C)C2CC2)c1
  % Inhibition: -12%
  Z score: 1.29

## COc1ccccc1N1CCN(C(=O)[C@H](C)n2ccnc2)CC1
  % Inhibition: -19%
  Z score: 2.94

## Cc1cc(NC(=O)c2ccc(Cl)c(F)c2)nc(=O)[nH]1
  % Inhibition: -4%
  Z score: 0.38

## Cc1cc(C(=O)Cn2cc(Cl)c(=O)[nH]c2=O)c(Cl)cc1F
  % Inhibition: -1%
  Z score: 0.1

## C[C@H]1CN2C=NC(N3CCN(C(=O)c4ccccc4)CC3)=CC2=N1
  % Inhibition: -3%
  Z score: 0.63

## Cc1ccc(N2C(=O)c3ccccc3[C@@H]2c2c[nH]c3ccccc23)cc1
  % Inhibition: 63%
  Z score: -5.25

## Cc1ccc(CNC(=O)[C@]2(C)Cn3nc(C)cc3C(=O)N2c2ccc3c(c2)OCCO3)cc1
  % Inhibition: -1%
  Z score: 0.18

## Cc1nn(-c2nc3ccccc3[nH]2)c2c1[C@@H](c1ccc(Cl)c(Cl)c1)CC(=O)N2
  % Inhibition: 14%
  Z score: -1.74

## COc1cc(C)c2[nH]c3c(c(=O)c2c1)CN(CC(=O)Nc1ccc2c(c1)OCCO2)CC3
  % Inhibition: 52%
  Z score: -1.23

## COc1cccc(C2c3[nH]c4ccccc4c3C[C@H]3C(=O)N(C4CCN(Cc5ccccc5)CC4)CC(=O)N23)c1 (some centres undefined)
  % Inhibition: 15%
  Z score: -1.95

## O=C(NCCc1nccs1)c1n[nH]c2c1CCc1ccccc1-2
  % Inhibition: -9%
  Z score: 1.37

## CCN(CC)c1ccc(CNC(=O)[C@H](C)c2c(C)noc2C)cc1F
  % Inhibition: -12%
  Z score: 1.74

## Cn1nc(-c2nc(-c3cccc(F)c3)no2)c2c1CCN(C(=O)c1ccccn1)C2
  % Inhibition: 12%
  Z score: -1.38

## S=c1cc(-c2ccccc2)n(Cc2ccco2)c2c1CCCC2
  % Inhibition: 54%
  Z score: -6.88

## CCC[C@H](NC1CCN(C(=O)OC)CC1)C1CC1
  % Inhibition: 7%
  Z score: -0.96

## CN(Cc1cn(C)nn1)CC1CCOCC1
  % Inhibition: -11%
  Z score: 2.06

## CC(C)CC[C@@H](CCNC1CCN(C)CC1)c1ccc(Cl)cc1
  % Inhibition: 63%
  Z score: -7.69

## CC(NCC(O)COc1ccc2c(c1)OCO2)c1ccccc1 (centres undefined)
  % Inhibition: -9%
  Z score: 1.69

## COc1cccc(CNS(=O)(=O)c2cc(-c3c(C)nn4c3NC(=O)CCC4=O)ccc2OC)c1
  % Inhibition: 2%
  Z score: -0.21

## Cc1cccc2c1OCC[C@H]2NC(=O)Cn1cnc2c1CCNC21CCOCC1
  % Inhibition: -5%
  Z score: 0.76

## CCCN1CCN(CCCNC(=O)c2cc3cc(S(=O)(=O)N(C)C)ccc3n2CC)CC1
  % Inhibition: -15%
  Z score: 2.13

## Cc1nn(-c2ccc(Br)cc2)c(NC(=O)N(C)[C@@H](C)c2ccccc2F)c1C
  % Inhibition: 2%
  Z score: -0.23

## CC(C)CCn1ccc(NC2CCN(C)CC2)n1
  % Inhibition: -15%
  Z score: 1.91

## NCc1cccc(C(=O)N2CCc3cc4ccc3[C@@H]2c2cccc(c2)OCCCNC(=O)c2cc(ccc2O)O4)c1
  % Inhibition: 86%
  Z score: -13.81

## O=S1(=O)NC[C@H](O)CNC[C@@]2(COc3cc(-c4ccccc4)ccc31)C[C@@H](O)[C@@H](O)C2
  % Inhibition: -14%
  Z score: 1.78

## CCC1=C(c2ccc(C)cc2)S(=O)(=O)N=C1N1CCC(C(=O)NCCN2CCCC[C@@H]2C)CC1
  % Inhibition: 53%
  Z score: -6.49

## O=C(c1ccccc1C(F)(F)F)N1CC2(CCOC2)C1
  % Inhibition: 5%
  Z score: -0.56

## COc1nc(N[C@H]2CCCN(C)C2)ncc1F
  % Inhibition: 3%
  Z score: -0.5

## CC(C)CNC(=O)c1[nH]cnc1C(=O)N1CCC(Cc2ccccc2)CC1
  % Inhibition: 31%
  Z score: -3.65

## Cc1ccc(S(=O)(=O)c2c(NS(=O)(=O)c3ccccc3)n(CCc3ccccc3)c3nc4ccccc4nc23)cc1
  % Inhibition: 99%
  Z score: -11.17

## COc1ccc([C@@H]2N(c3ccc(Cl)cc3)OC(=O)N2c2ccccc2)cc1
  % Inhibition: 1%
  Z score: -0.09

From ChEMBL document CHEMBL4888484, “Replenishing the malaria drug discovery pipeline: Screening and hit evaluation of the MMV Hit Generation Library 1 (HGL1) against asexual blood stage Plasmodium falciparum ,using a nano luciferase reporter read-out” (2022)
